Data from the supplement of paper PMC6089552.
Among all 3,200 compounds or so, about 300 (9.4%) showed activity. Only a selection was taken, and actives are over-represented in it overall.

Test system: A673/TR/shEF
Assay: cell viability (LOESS-normalised, relative to median of negative controls) (log2 ratio); higher = more viable cells (less compound effect), active = hit call of the paper (over 3 MAD below the median)
Conditions: treatment time: 72 h
How it was run: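 Doxycycline, present or absent from 24 h before compounds, was used to induce EWS-FLI1 shRNA knockdown in A673/TR/shEF Ewing sarcoma cells at 1,500 per well in 384-well plates. Cells then received library compounds at two or more concentrations, or DMSO controls, for three days. Viability was measured by CellTiter-Glo luminescence on an Envision reader, and per-plate LOESS correction, division by the negative-control median and log2 transformation followed.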

[1] = 0.25 µM, library screen: screen1, EWS-FLI1 expression: high (no doxycycline)
[2] = 0.25 µM, library screen: screen1, EWS-FLI1 expression: low (doxycycline-induced shRNA knockdown)
[3] = 2.5 µM, library screen: screen1, EWS-FLI1 expression: high (no doxycycline)
[4] = 2.5 µM, library screen: screen1, EWS-FLI1 expression: low (doxycycline-induced shRNA knockdown)
[5] = 0.103 µM, library screen: screen3, EWS-FLI1 expression: high (no doxycycline)
[6] = 0.103 µM, library screen: screen3, EWS-FLI1 expression: low (doxycycline-induced shRNA knockdown)
[7] = 0.308 µM, library screen: screen3, EWS-FLI1 expression: high (no doxycycline)
[8] = 0.308 µM, library screen: screen3, EWS-FLI1 expression: low (doxycycline-induced shRNA knockdown)
[9] = 0.926 µM, library screen: screen3, EWS-FLI1 expression: high (no doxycycline)
[10] = 0.926 µM, library screen: screen3, EWS-FLI1 expression: low (doxycycline-induced shRNA knockdown)
[11] = 2.8 µM, library screen: screen3, EWS-FLI1 expression: high (no doxycycline)
[12] = 2.8 µM, library screen: screen3, EWS-FLI1 expression: low (doxycycline-induced shRNA knockdown)
[13] = 8.3 µM, library screen: screen3, EWS-FLI1 expression: high (no doxycycline)
[14] = 8.3 µM, library screen: screen3, EWS-FLI1 expression: low (doxycycline-induced shRNA knockdown)
[15] = 25 µM, library screen: screen3, EWS-FLI1 expression: high (no doxycycline)
[16] = 25 µM, library screen: screen3, EWS-FLI1 expression: low (doxycycline-induced shRNA knockdown)
[17] = 0.25 µM, library screen: screen2, EWS-FLI1 expression: high (no doxycycline)
[18] = 0.25 µM, library screen: screen2, EWS-FLI1 expression: low (doxycycline-induced shRNA knockdown)
[19] = 2.5 µM, library screen: screen2, EWS-FLI1 expression: high (no doxycycline)
[20] = 2.5 µM, library screen: screen2, EWS-FLI1 expression: low (doxycycline-induced shRNA knockdown)
[21] = 0.025 µM, library screen: screen1, EWS-FLI1 expression: high (no doxycycline)
[22] = 0.025 µM, library screen: screen1, EWS-FLI1 expression: low (doxycycline-induced shRNA knockdown)
[23] = 25 µM, library screen: screen1, EWS-FLI1 expression: high (no doxycycline)
[24] = 25 µM, library screen: screen1, EWS-FLI1 expression: low (doxycycline-induced shRNA knockdown)

Measured: cell viability (log2)

O=C1C=CC2=C3c4cc(O)c(O)cc4CC3(O)COC2=C1 (configuration not stated)
inactive: [1] 0.163 | [2] 0.195 | [3] 0.225 | [4] 0.28

COc1ccc(C2COc3c(ccc(O)c3OC)C2)c(OC)c1O (configuration not stated)
inactive: [1] 0.108 | [2] 0.0205 | [3] 0.0667 | [4] -0.00772

COc1cc(OC)c2c(=O)c(-c3ccccc3)coc2c1
inactive: [1] 0.0176 | [2] 0.0621 | [3] 0.0815 | [4] 0.1

COc1cc2ncnc(Nc3ccc(F)c(Cl)c3)c2cc1OCCCN1CCOCC1
inactive: [5] 0.066 | [6] 0.0855 | [7] 0.103 | [8] 0.0493 | [9] 0.114 | [10] 0.0535 | [11] 0.136 | [12] 0.0991 | [13] 0.00987 | [14] 0.0751 | [15] -0.0152 | [16] 0.0721

CS(=O)(=O)CCNCc1ccc(-c2ccc3ncnc(Nc4ccc(OCc5cccc(F)c5)c(Cl)c4)c3c2)o1
inactive: [5] 0.145 | [6] 0.0528 | [7] 0.146 | [8] 0.112 | [9] 0.139 | [10] 0.114 | [11] 0.0651 | [12] 0.113 | [13] 0.0899 | [14] 0.0389 | [15] 0.0387 | [16] 0.0962

COc1cc2c(N3CCN(C(=O)Nc4ccc(OC(C)C)cc4)CC3)ncnc2cc1OCCCN1CCCCC1
inactive: [5] -0.0129 | [6] -0.0538 | [7] -0.0428 | [8] -0.0392 | [9] -0.0343 | [10] -0.0604 | [11] 0.0597 | [12] 0.0175 | [13] 0.0441 | [14] 0.0441 | [15] -0.0915 | [16] 0.0601

CN(C)C/C=C/C(=O)Nc1cc2c(Nc3ccc(F)c(Cl)c3)ncnc2cc1O[C@H]1CCOC1
inactive: [5] -0.033 | [6] 0.00738 | [7] -0.0507 | [8] -0.00854 | [9] 0.0161 | [10] -0.000186 | [11] 0.00307 | [12] -0.0241 | [13] -0.0486 | [14] -0.0662
active: [15] -1.35 | [16] -1

COc1cc2c(Nc3ccc(Br)cc3F)ncnc2cc1OCC1CCN(C)CC1
inactive: [5] -0.0043 | [6] 0.0398 | [7] -0.0447 | [8] 0.068 | [9] 0.0443 | [10] 0.0503 | [11] -0.0379 | [12] 0.00456 | [13] -0.00527 | [14] -0.0123 | [15] -0.0986 | [16] -0.0825

C=CC(=O)Nc1cc2c(Nc3ccc(F)c(Cl)c3)ncnc2cc1OCCCN1CCOCC1
active: [13] -0.188 | [15] -0.199 | [16] -0.281
inactive: [5] 0.0394 | [6] 0.0254 | [7] -0.016 | [8] 0.0224 | [9] -0.0215 | [10] -0.0107 | [11] -0.0981 | [12] -0.0776 | [14] -0.0307

CCCCCCCCCCCCCCCC(=O)NCC(COP(=O)([O-])OCC[N+](C)(C)C)OCC (configuration not stated)
inactive: [17] 0.198 | [18] 0.0364 | [19] 0.0761 | [20] -0.0192

COc1ccc(C(=O)c2ccccc2)c(O)c1O
inactive: [1] 0.123 | [2] 0.143 | [3] 0.244 | [4] 0.216

COc1ccc2c(c1)c(CC(=O)Nc1ccc(NC(C)=O)cc1)c(C)n2C(=O)c1ccc(Cl)cc1
inactive: [17] -0.0274 | [18] 0.0874 | [19] 0.0757 | [20] 0.214

CCCN(CCC)CCc1cccc2c1CC(=O)N2
active: [17] -0.0806 | [18] -0.203 | [19] -3.18 | [20] -2.79

CCN1C(=O)/C(=C/c2c(N3CCN(C)CC3)nc3ccccn3c2=O)SC1=S
inactive: [1] 0.0782 | [2] 0.0798 | [3] 0.126 | [4] 0.0777

COc1ccc(-c2nn(-c3ccccc3)cc2C=O)cc1[N+](=O)[O-]
inactive: [1] 0.000395 | [2] 0.0393 | [3] 0.0878 | [4] 0.0816

Cc1cc2ncc(-c3ccccc3)nc2cc1C
inactive: [21] 0.21 | [22] 0.0761 | [1] 0.265 | [2] 0.0996 | [4] 0.141 | [24] 0.0902
active: [3] -0.0894 | [23] -0.147

O=C(Nc1ccccn1)c1cc(-c2ccccc2)nc2ccccc12
inactive: [1] 0.083 | [2] -0.00975 | [3] 0.0888 | [4] -0.0311

COc1ccccc1N(C(N)=O)c1nc(-c2cccnc2)nc2ccccc12
inactive: [17] 0.155 | [18] 0.0439 | [19] 0.275 | [20] 0.0633

COc1cc2ncc(-c3ccccc3)nc2cc1OC
inactive: [21] 0.165 | [22] -0.00441 | [1] 0.202 | [2] 0.0199 | [17] 0.139 | [18] 0.0671 | [3] -0.0715 | [4] 0.188 | [19] 0.212 | [20] 0.201 | [24] 0.175
active: [23] -0.157

C=C(c1ccccc1)c1cc(O)c(OC)cc1O
inactive: [1] -0.0139 | [2] -0.00424 | [3] 0.0356 | [4] 0.0603

CC1=C(C(=O)OCC2CCCO2)C(c2coc3ccccc3c2=O)C2=C(CCCC2=O)N1 (configuration not stated)
inactive: [1] 0.0728 | [2] 0.022 | [3] 0.00147 | [4] 0.0061

COc1ccc2c(c1)OC1CC1(c1ccccc1OC)C2=O (configuration not stated)
inactive: [1] 0.0685 | [2] 0.0535 | [3] 0.0294 | [4] 0.0412

COc1ccc(OC)c(CN2CCN(Cc3ccco3)CC2)c1
inactive: [1] 0.136 | [2] 0.00829 | [3] 0.0712 | [4] 0.0546
